12 compounds from PubChem BioAssay can be followed below.

The target in assay [1] is NAD(+) hydrolase SARM1 (Homo sapiens) (UniProt Q6SZW1). Description: blocking NAD cleavage by SARM1 SAM-TIR – cell lysate, NAD-Glo luminescence (AID 1508614;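 active means compound whose remaining NAD level is above about 45 nM, limit read from the data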). To be noted: SAM-TIR HEK293T lysate NADase, at 1 µM, stronger effect = higher value.
Assay [2] can be described thus: galactose survival enhancers in mitochondrial complex I cybrids – cell-based, galactose medium, ATP luminescence, primary screen (AID 1645843;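 active means z-score of at least 1.8 in each of two replicates, scored against plate mean and spread of sample wells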;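 further: positive z means more ATP and so rescue of galactose-driven cybrid death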). To be noted: complex I mutant cybrid cells, 72 h, stronger effect = higher value.
For the next assay, the system named is F380Y. Description: BK channel mutant inhibitors and activators – cell-based, U2OS BacMam, thallium flux, beta subunits, selectivity assay, profiling panel (AID 1259406).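 Further: initial slope of Thallos dye fluorescence rise after thallium is added; log ratio against the mean of 0.3% DMSO vehicle wells on the same plate.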 To be noted: U2OS BacMam BK variants, at 30 µM.
Another assay relates to F380Y/beta1. Described as above. To be noted: U2OS BacMam BK variants, at 30 µM.
The nature of assay [3]: growth inhibition, single agent or in combination, cell-based, chromothripsis tumors, cisplatin or BGB combos (AID 1671449; in the data active means inhibition above about 80%;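 further: cells exposed for 96 hours; 0% = vehicle DMSO and 100% = killing by high DMSO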). To be noted: LFS_MB_P medulloblastoma cells.
The nature of assay [4]: growth inhibition, single agent and combos, cell-based, chromothripsis tumors, cisplatin or BGB combos (AID 1671450; in the data active means inhibition above about 80%;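 further: cells exposed to compound for four days; 0% = vehicle DMSO and 100% = cell killing by high DMSO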). To be noted: HDN33 neuroblastoma cells, stronger effect = higher value.
Assay [5] in a line: growth inhibition, single agents and combos, ICB984, cell-based, cisplatin or BGB combos, synergistic combos for chromothripsis tumors (AID 1671451; call rule not given here;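 further: cells exposed for 96 hours before readout; 0% = vehicle DMSO and 100% = killing by high DMSO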). To be noted: ICB984 medulloblastoma cells, drug combinations, stronger effect = higher value.
Assay [6] in a line: growth inhibition, single agents and combos, LFS_MB_1R, cell-based, cisplatin or BGB combos, synergistic combos for chromothripsis tumors (AID 1671452; in the data active means inhibition above about 80%;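 further: cells exposed for 96 hours before readout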). To be noted: LFS_MB_1R medulloblastoma cells, stronger effect = higher value.
A short description of assay [7]: growth inhibition, single agents and combos, HTB85, cell-based, BGB or cisplatin IC20 combos, synergistic combos for chromothripsis tumors (AID 1671453; in the data active means inhibition above about 80%;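 further: cells exposed for 96 hours before readout; 0% = vehicle DMSO and 100% = high DMSO killing control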). To be noted: HTB85 osteosarcoma cells, drug combinations, stronger effect = higher value.
Assay [8] can be described thus: growth inhibition, single agents and combos, CRL2098, cell-based, BGB or cisplatin IC20 combos, synergistic combos for chromothripsis tumors (AID 1671454; in the data active means inhibition above about 80%;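 further: cells exposed for 96 h before readout; 0% = vehicle DMSO and 100% = killing by high DMSO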). To be noted: CRL2098 osteosarcoma cells, drug combinations, stronger effect = higher value.
Assay [9] is described as follows: growth inhibition, single agents and combos, HD-MB03, cell-based, BGB or cisplatin IC20 combos, synergistic combos for chromothripsis tumors (AID 1671455; in the data active means inhibition above about 83%;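 further: 0% = vehicle DMSO and 100% = high DMSO as cytotoxic control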). To be noted: HD-MB03 medulloblastoma cells, stronger effect = higher value.
A short description of assay [10]: growth inhibition, single agents and combos, UWB1.289, cell-based, BGB or cisplatin combos, synergistic combos for chromothripsis tumors (AID 1671456; in the data active means inhibition above about 80%;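 further: cells exposed to compound for four days; 0% = vehicle DMSO and 100% = killing by high DMSO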). To be noted: UWB1.289 ovarian carcinoma cells, stronger effect = higher value.
Assay [11] is described as follows: growth inhibition, single agents and combos, LFS_MB_2R, cell-based, cisplatin combos, synergistic combos for chromothripsis tumors (AID 1671457; in the data active means inhibition above about 80%;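 further: cells exposed to compound for four days before readout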). To be noted: LFS_MB_2R medulloblastoma cells, stronger effect = higher value.
A short description of assay [12]: growth inhibition, MDA-MB-436, cell-based, BGB or cisplatin combos, synergistic combos for chromothripsis tumors (AID 1671458; call rule not given here;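 further: cells exposed for 96 hours; 0% = vehicle DMSO and 100% = killing by high DMSO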). To be noted: MDA-MB-436 breast carcinoma growth inhibition, drug combinations, stronger effect = higher value.
The nature of assay [13]: UWB1.289_BRCA1 ovarian cancer growth, cell-based, BGB or cisplatin combinations (AID 1671459; in the data active means inhibition above about 80%). To be noted: UWB1.289 BRCA1 ovarian carcinoma, drug combinations, stronger effect = higher value.
Assay [14] is described as follows: drug combination toxicity in non-malignant astrocytes – cell-based, BGB or cisplatin IC20 combos, cytotoxicity control for chromothriptic childhood tumor combination screen (AID 1671460; in the data active means inhibition above about 80%;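 further: cells exposed to compounds for 96 hours before viability readout; 0% = vehicle and 100% = killing control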). To be noted: Human astrocytes, viability inhibition, drug combinations, at 0.5 µM, stronger effect = higher value.
Assay [15] in a line: BT084 cell growth, single and combined drugs, ICGC_MB145, cisplatin and BGB IC40 combos (AID 1671461; in the data active means inhibition above about 80%;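 further: cells exposed to drugs for 96 hours; 0% = vehicle DMSO and 100% = high DMSO full killing control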). To be noted: BT084 medulloblastoma cells, drug combinations, stronger effect = higher value.
Assay [16] in a line: RCMB18 cell growth, single agent and combined, cisplatin and BGB IC40 combos (AID 1671462; in the data active means inhibition above about 80%;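 further: cells exposed to compound for four days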). To be noted: RCMB18 medulloblastoma cells, stronger effect = higher value.
Assay [17] can be described thus: CRL1545 cell growth, single agent and combined, cisplatin and BGB IC20 combos (AID 1671464; in the data active means inhibition above about 80%;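 further: cells exposed to compound for 96 hours before readout; 0% = vehicle DMSO and 100% = high DMSO killing control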). To be noted: CRL1545 osteosarcoma cells, stronger effect = higher value.
Setting [18] is: measured here: combination with BGB IC40, at 0.05 µM.
The mark [19] stands for this setting: measured here: with BGB IC20 combination, at 0.5 µM.
The mark [20] stands for this setting: measured here: with cisplatin IC20 combination, at 0.5 µM.
Where [21] appears, read: measured here: combination with cisplatin, at 0.5 µM.
The mark [22] stands for this setting: measured here: combination with cisplatin, at 5 µM.

Several values for one entry are separate records, joined by “and”; a condition that tells them apart may be missing. Equal entries are not always repeated. Activity calls are given as the source filed them.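 How the source made its calls, unless noted: active means thallium flux through the channel raised or lowered by more than 3 SD from vehicle-only wells, actives on both sides; inactive means the rest.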

Sequence of NAD(+) hydrolase SARM1 (Homo sapiens) (Q6SZW1 whole entry, looked up): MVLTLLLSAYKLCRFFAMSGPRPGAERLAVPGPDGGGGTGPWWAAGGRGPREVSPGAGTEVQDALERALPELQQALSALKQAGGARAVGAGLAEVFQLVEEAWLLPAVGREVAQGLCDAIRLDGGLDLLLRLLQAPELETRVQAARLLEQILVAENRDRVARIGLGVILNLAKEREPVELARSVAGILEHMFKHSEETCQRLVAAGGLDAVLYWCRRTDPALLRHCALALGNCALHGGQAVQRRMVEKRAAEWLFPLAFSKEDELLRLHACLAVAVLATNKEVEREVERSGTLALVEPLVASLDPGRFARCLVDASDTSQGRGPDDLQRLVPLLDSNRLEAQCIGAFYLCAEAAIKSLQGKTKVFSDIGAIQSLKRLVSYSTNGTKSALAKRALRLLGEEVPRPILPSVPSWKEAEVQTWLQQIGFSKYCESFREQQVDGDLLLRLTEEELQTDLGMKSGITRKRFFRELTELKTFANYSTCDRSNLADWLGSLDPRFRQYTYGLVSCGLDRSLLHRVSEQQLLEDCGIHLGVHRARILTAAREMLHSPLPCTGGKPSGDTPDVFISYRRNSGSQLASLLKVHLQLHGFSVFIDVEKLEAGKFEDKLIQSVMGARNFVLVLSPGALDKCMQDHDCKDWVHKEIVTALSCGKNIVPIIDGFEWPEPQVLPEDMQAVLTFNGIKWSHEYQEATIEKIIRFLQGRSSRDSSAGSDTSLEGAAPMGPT

On to `Cc1[nH]c(=O)c(C#N)cc1-c1ccncc1`, for which, in [1], the remaining NAD is 10 nM (inactive). Moreover, in assay [2], the z-score was 0.46 (inactive) and 0.67 (inactive) and 0.525 (inactive). Moreover, the figures for the log fold change Tl+ flux in the assay with F380Y and with F380Y/beta1 were 0.00987 (inactive) and -0.00723 (inactive), respectively.
With `CC(C)c1ccc2oc3nc(N)c(C(=O)O)cc3c(=O)c2c1`, the remaining NAD in assay [1] is 10 nM (inactive). In addition, in assay [2], the z-score was 0.635 (inactive). Besides, the log fold change Tl+ flux with F380Y was 0.0548 (inactive); in the assay on F380Y/beta1, 0.0494 (inactive).
Turning to `CCCN[C@H]1CCc2nc(N)sc2C1`, the z-score in assay [2] is 0.97 (inactive). Also, the log fold change Tl+ flux was 0.0634 (inactive) and -0.0393 (inactive) in the assay with F380Y; 0.0248 (inactive) in the assay on F380Y/beta1.
With `CN(C)CC/C=C1/c2ccccc2COc2ccc(CC(=O)O)cc21`, the z-score in [2] was 0.505 (inactive). The log fold change Tl+ flux in the assay with F380Y is 0.0275 (inactive); in the assay on F380Y/beta1 it was 0.0119 (inactive).
Regarding `CCOc1cc(CC(=O)N[C@@H](CC(C)C)c2ccccc2N2CCCCC2)ccc1C(=O)O`, the remaining NAD in assay [1] is 10 nM (inactive). Besides, in [2], the z-score was 3.92 (active). In addition, the log fold change Tl+ flux in the assay on F380Y is 0.252 (active); in the assay on F380Y/beta1 it was 0.45 (active).
Consider `N#Cc1ccc(C(c2ccc(C#N)cc2)n2cncn2)cc1`, for which the remaining NAD in assay [1] was 10 nM (inactive). For the same compound, the z-score in [2] was 0.515 (inactive) and 0.315 (inactive). In addition, the figures for the log fold change Tl+ flux in the assay on F380Y and with F380Y/beta1 were -0.0169 (inactive) and 0.0204 (inactive), respectively.
As for `CCc1nn(CCCN2CCN(c3cccc(Cl)c3)CC2)c(=O)n1CCOc1ccccc1`, the remaining NAD in assay [1] is 10 nM (inactive). In assay [2], the z-score is -1.88 (inactive) and -0.63 (inactive) and -2.48 (inactive). For the same compound, the log fold change Tl+ flux is -0.403 (active) with F380Y and -0.178 (active) with F380Y/beta1.
For `CN(CCOc1ccc(NS(C)(=O)=O)cc1)CCc1ccc(NS(C)(=O)=O)cc1`, the z-score in assay [2] is 0.355 (inactive) and 0.06 (inactive) and 0.77 (inactive). Further, the log fold change Tl+ flux in the assay on F380Y was 0.0506 (inactive); with F380Y/beta1, 0.0264 (inactive).
One may read the inhibition as the drop in the measured response relative to a control, in per cent. Turning to `Cc1ccnc2c1NC(=O)c1cccnc1N2C1CC1`, the remaining NAD in [1] is 10 nM (inactive). For the same compound, in assay [2], the z-score is 0.47 (inactive). Further, the inhibition in [3] (at 0.5 µM, stronger effect = higher value) was 65.5% (inactive); in assay [3] (measured here: combination with BGB IC20, at 0.005 µM) it was -14.8%; in assay [3] (measured here: combination with BGB IC40, at 0.005 µM), -23.6%; in assay [3] (setting [18]), -7.3%; in assay [3] (measured here: combination with cisplatin, at 0.5 µM, stronger effect = higher value), 96.2%; in assay [3] (measured here: combination with cisplatin, at 5 µM, stronger effect = higher value) it was -8.68%. Also, the inhibition in assay [4] (BGB combo, at 5 µM) is -9.4%; in assay [4] (at 0.5 µM) it was -11.8% (inactive); in [4] (cisplatin combo, at 5 µM), 24.4%; in [4] (setting [19]), -18.3%; in assay [4] (setting [20]) it was 0.871%; in [4] (single agent, at 5 µM), -21.1%. Besides, the inhibition in [5] (BGB IC20 combo, at 0.005 µM) was 7.31%; in assay [5] (BGB IC40 combo, at 0.005 µM), -7.13%; in [5] (BGB IC40 combo, at 0.05 µM) it was -20.9%; in assay [5] (at 0.5 µM), -20.4% (inactive); in [5] (cisplatin combo, at 0.05 µM), -24.3%; in assay [5] (cisplatin combo, at 0.5 µM), -22.4%. The inhibition in assay [5] (cisplatin combo, at 5 µM) is -11%; in assay [5] (measured here: 5 uM single agent, at 5 µM), -28.4%; in assay [6] (at 0.5 µM), -9.83% (inactive); in assay [6] (setting [18]), -16.2%; in assay [6] (setting [21]) it was 15.1%; in assay [6] (setting [22]) it was 29.5%. The inhibition in [7] (at 0.5 µM) was -11.8% (inactive); in assay [7] (measured here: with BGB IC20, at 0.5 µM) it was -22.9%; in [7] (measured here: with BGB IC20, at 5 µM) it was 53.6%; in assay [7] (measured here: with cisplatin IC20, at 0.5 µM), -9.99%; in assay [7] (measured here: with cisplatin IC20, at 5 µM) it was -37.2%; in assay [7] (single agent, at 5 µM), -7.51%. The inhibition in [8] (at 0.5 µM) is -33.2% (inactive); in [8] (measured here: combination with BGB at IC20, at 0.5 µM), -9.42%; in assay [8] (measured here: combination with cisplatin at IC20, at 0.5 µM) it was -39.8%; in assay [9] (at 0.5 µM), -18.2% (inactive); in [9] (measured here: combo with BGB at IC20, at 0.5 µM), -13%; in [9] (measured here: combo with cisplatin at IC20, at 0.5 µM), -23.9%. The inhibition in [10] (at 0.5 µM) is -0.21% (inactive); in assay [10] (measured here: inhibition with BGB combination, at 0.05 µM), -23.1%; in [10] (measured here: inhibition with cisplatin combination, at 0.05 µM) it was -13.9%; in assay [11] (at 0.5 µM) it was -7.48% (inactive); in assay [11] (setting [21]), 3.86%; in assay [11] (setting [22]), -37.6%. Moreover, the inhibition in assay [12] (at 0.5 µM) is -22.8% (inactive); in assay [12] (measured here: BGB combination, at 0.5 µM) it was -19.7%; in assay [12] (measured here: BGB combination, at 5 µM), -27%; in assay [12] (measured here: cisplatin combination, at 0.5 µM), -29.5%; in assay [12] (measured here: cisplatin combination, at 5 µM), -14.1%; in [13] (BGB combination, concentration series, at 5 µM), -12.7%. Moreover, the inhibition in [13] (at 0.5 µM) is -12.9% (inactive); in assay [13] (cisplatin combination, concentration series, at 5 µM), -3.3%; in assay [14], -5.51% (inactive); in assay [14] (measured here: combo with BGB IC20) it was -5.33%; in assay [14] (measured here: combo with cisplatin IC20), 4.46%; in assay [15] (at 0.5 µM) it was -28.8% (inactive). Also, the inhibition in [15] (cisplatin combination, at 0.5 µM) was -7.59%; in assay [15] (cisplatin combination, at 5 µM), -3.69%; in [15] (measured here: BGB IC40 combination 0.05 uM, at 0.05 µM) it was -12.5%; in assay [15] (single agent, at 5 µM), -22.7%; in [16] (at 0.5 µM) it was -8.82% (inactive); in assay [16] (cisplatin combo, at 5 µM) it was 24.6%. Besides, the inhibition in assay [16] (measured here: BGB IC40 combination, at 0.05 µM) was -2.75%; in [16] (setting [21]), 5.5%; in assay [16] (single agent, at 5 µM), -19.9%; in assay [17] (at 0.5 µM), -10.3% (inactive); in assay [17] (setting [19]), -9.73%; in assay [17] (setting [20]) it was -13%. Moreover, the inhibition in assay [17] (single agent, at 0.05 µM) was -39.8%; in assay [17] (single agent, at 5 µM), 1.39%. Besides, the log fold change Tl+ flux with F380Y was -0.00202 (inactive); in the assay on F380Y/beta1, 0.0188 (inactive).
Consider `COc1cc(C)nc(-n2nc(C)cc2OC)n1`, for which the z-score in assay [2] was 0.61 (inactive). Also, the results for the log fold change Tl+ flux in the assay with F380Y and in the assay with F380Y/beta1 were -0.0134 (inactive) and -0.00765 (inactive), respectively.
Take `O=C1Nc2ccc(Cl)cc2[C@@](C#CC2CC2)(C(F)(F)F)O1`: the z-score in [2] is -1.77 (inactive) and -2 (inactive). In addition, the log fold change Tl+ flux in the assay with F380Y is 0.0449 (inactive); in the assay on F380Y/beta1, 0.167 (active).
`O=C1N(c2ccccc2)c2ccccc2C1(Cc1ccncc1)Cc1ccncc1`: the z-score in [2] was -0.165 (inactive) and 0.43 (inactive) and -0.3 (inactive). Besides, the log fold change Tl+ flux with F380Y is 0.0425 (inactive); in the assay with F380Y/beta1, -0.0119 (inactive).
